The first test deals with T1, ERK8.
T1 construct: gene MAPK15
Particulars: concentration: 1 μM, replicates: in singlicate; n = 1.
In the case of `Cl.c1ccc(-c2ccc3c(Nc4ccc5[nH]ncc5c4)ccnc3c2)nc1` [GW440137], the “%Inh” value is recorded as 0%. Same read-out and setting: the value for `COc1cccc(-c2ccc3c(NC(=O)C4CC4)n[nH]c3n2)c1` [SB-710903] was 11%; that for `COc1cccc(C(=O)Nc2cccc(Oc3ccc4nc(NC(=O)C5CC5)cn4n3)c2)c1` was 14%; that for `CNC(=O)c1ccccc1Nc1nc(Nc2ccc(N3CCOCC3)cc2)ncc1Cl.Cl` [GSK1576028] was 99.5%. Still for that read-out and setting: the value for `O=C(Nc1cccc(Oc2ccc3nc(NC(=O)C4CC4)cn3n2)c1)c1ccccc1C(F)(F)F` was 20%.

`Cc1ccc(S(=O)(=O)Nc2ccc(Nc3nccc(Nc4cccc5[nH]ncc45)n3)cc2)cc1` [GSK581271]: the “%Inh” value is on record as 28%. Same read-out and setting: with `Cc1cccc(NC(=O)Nc2ccc(Oc3ncnc4ccn(C)c34)cc2)c1` the figure was 12%. Regarding `CC(=O)Nc1nc2cnc(Nc3cc(NC(=O)c4cccc(C5(C#N)CC5)c4Cl)ccc3C)nc2s1`, the “%Inh” value came to 0%. On the same count and under the same terms, with `COc1cccc(C2=C(Nc3ccc(Cl)c(C(=O)O)c3)C(=O)NC2=O)c1` [SB-390769] the figure was 0%. On the same count and under the same terms, with `CN(C)S(=O)(=O)c1cc(-c2ccc3nccc(-c4cccc(S(N)(=O)=O)c4)c3c2)cnc1N` [GSK1669921] the figure was 40%; with `O=C(Nc1ccccc1F)NC1CCN(c2ccnc(Nc3ccc(F)cc3)n2)CC1` [GSK1379800], 0%; with `O=C(Nc1n[nH]c2cc(-c3ccoc3)ccc12)C1CC1` [SB-738481], 84%.

As to `CSc1cccc2c(-c3ccncn3)c(-c3ccc(F)cc3)nn12` [GW514786], the “%Inh” value was determined as 0%.

Consider `CN(c1ccc(NC(=O)Nc2cc(C(F)(F)F)ccc2F)cc1)c1ccnc(Nc2ccc(S(N)(=O)=O)cc2)n1` [GW809893], for which the “%Inh” value was found to be 98.6%. Still for that read-out and setting: the value for `O=C(Nc1cccc(-c2nn3ncccc3c2-c2ccnc(Nc3ccccc3)n2)c1)c1c(F)cccc1F` [GSK198271] was 0%.

In the case of `c1ccc(-c2n[nH]cc2Nc2ccnc3ccccc23)nc1` [GW694077], the “%Inh” value amounted to 25%. Same read-out and setting: with `Cl.Cl.NCC(C(=O)Nc1cc(Br)c(-c2ccnc3[nH]ccc23)s1)c1ccccc1` (centres unmarked) [GSK1269851] the figure was 74%; with `O=C(Nc1cccc(-c2nn3ccccc3c2-c2ccnc(Nc3cccc(C(F)(F)F)c3)n2)c1)c1c(F)cccc1F` [GSK292658], 9%. The same measure, in the same setting: with `Cc1ccc(C)c(NC(=O)NC2CCN(c3ccnc(Nc4ccc(F)cc4)n3)C2)c1` (centres unmarked) [GSK1379720] the figure was 0%. Same read-out and setting: with `COCCOCCOc1cc2ncc3c4ccc(C#N)cc4[nH]c3c2cc1OC` the figure was 36%. As for `CN1CCN(Cc2cccc(-c3ccc4c(Nc5ccc(Oc6ccccc6)cc5)ccnc4c3)c2)CC1` [GW578342], the “%Inh” value was 0%.

On to `Cl.Cl.NCC(NCc1ccc(-c2ccnc3[nH]ccc23)s1)c1ccccc1` (centres unmarked) [GSK1321565], for which the “%Inh” value came out at 18%. On the same count and under the same terms, the value for `Cn1cc(-c2ccc3c(c2)CCN3C(=O)Cc2cccc(F)c2)c2c(N)ncnc21` [GSK2603358] was 0%. The same measure, in the same setting: with `Clc1ccc(-c2nn3ncccc3c2-c2ccnc(Nc3ccc4c(c3)OCCO4)n2)cc1` [GW829116] the figure was 1%; with `Nc1ncc(-c2cccnc2)c2scc(-c3ccc4c(c3)CCN4C(=O)Cc3ccccc3)c12` [GSK683281], 0%.

A further test deals with ERN1. The following applies: concentration: 1 μM, replicates: in singlicate; n = 1.
Turning to `CCS(=O)(=O)c1ccc(OC)c(Nc2nccc(-c3c(-c4cccc(NC(=O)c5c(F)cccc5F)c4)nn4ncccc34)n2)c1` [GSK326180], the “%Inh” value stood at 22%. `COc1cc(Nc2nccc(-c3c(-c4cccc(NC(=O)c5c(F)cccc5F)c4)nn4ncccc34)n2)cc(OC)c1OC` [GSK327238]: the “%Inh” value stood at 30%. The same measure, in the same setting: the value for `COc1ccc(-c2coc3ccc(-c4nnc(SCc5ccc(OC)c(C(F)(F)F)c5)o4)cc23)cc1` was 44%; that for `Oc1cc(Nc2ccnc3cc(I)ccc23)ccc1F` [GW552771] was 0%; that for `O=c1[nH]cc(-c2ccc(N3CCOCC3)cc2)c2sc(-c3cn[nH]c3)cc12` [GSK2276055] was 11%.

With `FC(F)(F)c1ccc(/C=C/c2cncnc2Nc2ccc3[nH]c(Cc4ccccc4)nc3c2)cc1` [GW709199], the “%Inh” value is 0%. The same measure, in the same setting: the value for `Nc1ncnc2c1nc(-c1ccccc1)n2-c1ccccc1` [SKF-97293] was 35%; that for `Cn1cc(-c2ccc3c(c2)CCN3C(=O)Cc2cccc(Cl)c2)c2c(N)ncnc21` [GSK2606590] was 0%. On the same count and under the same terms, with `Cc1ccc(C(=O)Nc2ccc(Nc3ccnc4cc(-c5nccs5)ccc34)cc2O)cc1.Cl` [GW494702] the figure was 0%. The same measure, in the same setting: with `COc1cc(Nc2ncc3c(C)nc(-c4cc5ccccc5[nH]4)n3n2)cc(OC)c1OC` [GW869516] the figure was 0%; with `COc1ccc(CNC(=O)NC2CCN(c3ccnc(Nc4ccc(F)cc4)n3)CC2)cc1` [GSK1379788], 0%. Turning to `CCn1c(-c2nonc2N)nc2c(C#CC(C)(C)O)nc(OC[C@H](N)c3ccccc3)cc21` [GSK943949], the “%Inh” value came out at 4%.

For the compound `Cl.c1ccc(-c2ccc3c(Nc4ccc5[nH]ncc5c4)ccnc3c2)nc1` [GW440137], the “%Inh” value is 5%.

Take `COc1cccc(-c2ccc3c(NC(=O)C4CC4)n[nH]c3n2)c1` [SB-710903]: the “%Inh” value is 0%. On the same count and under the same terms, with `COc1cccc(C(=O)Nc2cccc(Oc3ccc4nc(NC(=O)C5CC5)cn4n3)c2)c1` the figure was 0%; with `CNC(=O)c1ccccc1Nc1nc(Nc2ccc(N3CCOCC3)cc2)ncc1Cl.Cl` [GSK1576028], 78%; with `O=C(Nc1cccc(Oc2ccc3nc(NC(=O)C4CC4)cn3n2)c1)c1ccccc1C(F)(F)F`, 0%.

`Cc1ccc(S(=O)(=O)Nc2ccc(Nc3nccc(Nc4cccc5[nH]ncc45)n3)cc2)cc1` [GSK581271]: the “%Inh” value amounted to 0%. On the same count and under the same terms, the value for `Cc1cccc(NC(=O)Nc2ccc(Oc3ncnc4ccn(C)c34)cc2)c1` was 0%; that for `CC(=O)Nc1nc2cnc(Nc3cc(NC(=O)c4cccc(C5(C#N)CC5)c4Cl)ccc3C)nc2s1` was 28%; that for `COc1cccc(C2=C(Nc3ccc(Cl)c(C(=O)O)c3)C(=O)NC2=O)c1` [SB-390769] was 100%. Still for that read-out and setting: with `CN(C)S(=O)(=O)c1cc(-c2ccc3nccc(-c4cccc(S(N)(=O)=O)c4)c3c2)cnc1N` [GSK1669921] the figure was 8%; with `O=C(Nc1ccccc1F)NC1CCN(c2ccnc(Nc3ccc(F)cc3)n2)CC1` [GSK1379800], 0%.

For `O=C(Nc1n[nH]c2cc(-c3ccoc3)ccc12)C1CC1` [SB-738481], the “%Inh” value came out at 0%. The same measure, in the same setting: with `CSc1cccc2c(-c3ccncn3)c(-c3ccc(F)cc3)nn12` [GW514786] the figure was 12%; with `CN(c1ccc(NC(=O)Nc2cc(C(F)(F)F)ccc2F)cc1)c1ccnc(Nc2ccc(S(N)(=O)=O)cc2)n1` [GW809893], 5%; with `O=C(Nc1cccc(-c2nn3ncccc3c2-c2ccnc(Nc3ccccc3)n2)c1)c1c(F)cccc1F` [GSK198271], 32%.

`c1ccc(-c2n[nH]cc2Nc2ccnc3ccccc23)nc1` [GW694077]: the “%Inh” value is recorded as 22%. Regarding `Cl.Cl.NCC(C(=O)Nc1cc(Br)c(-c2ccnc3[nH]ccc23)s1)c1ccccc1` (centres unmarked) [GSK1269851], the “%Inh” value is reported as 18%. On the same count and under the same terms, the value for `O=C(Nc1cccc(-c2nn3ccccc3c2-c2ccnc(Nc3cccc(C(F)(F)F)c3)n2)c1)c1c(F)cccc1F` [GSK292658] was 0%; that for `Cc1ccc(C)c(NC(=O)NC2CCN(c3ccnc(Nc4ccc(F)cc4)n3)C2)c1` (centres unmarked) [GSK1379720] was 3%.

On to `COCCOCCOc1cc2ncc3c4ccc(C#N)cc4[nH]c3c2cc1OC`, for which the “%Inh” value worked out at 0%. `CN1CCN(Cc2cccc(-c3ccc4c(Nc5ccc(Oc6ccccc6)cc5)ccnc4c3)c2)CC1` [GW578342]: the “%Inh” value is reported as 11%. Still for that read-out and setting: the value for `Cl.Cl.NCC(NCc1ccc(-c2ccnc3[nH]ccc23)s1)c1ccccc1` (centres unmarked) [GSK1321565] was 17%; that for `Cn1cc(-c2ccc3c(c2)CCN3C(=O)Cc2cccc(F)c2)c2c(N)ncnc21` [GSK2603358] was 3%; that for `Clc1ccc(-c2nn3ncccc3c2-c2ccnc(Nc3ccc4c(c3)OCCO4)n2)cc1` [GW829116] was 0%. Still for that read-out and setting: with `Nc1ncc(-c2cccnc2)c2scc(-c3ccc4c(c3)CCN4C(=O)Cc3ccccc3)c12` [GSK683281] the figure was 35%.

The values above are taken from paper PMC5540273 (PLoS ONE, 2017).
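Note: KINOMEscan kinase panel screen.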
